Laboratory results from PubChem BioAssay (NCATS).
Where “and” joins values, the source holds several entries; their conditions need not be identical. Identical values can stand only once. Inconclusive results are not listed. A number with no mark means an inactive call. The call rests on the fitted dose curve; in most records, active means well fitted curve in the direction sought with a large enough effect; inconclusive means small, poorly fitted or top-dose-only effect, or another doubt; inactive means no such curve, though single readings can be large or run the other way.
On the % scale 0 is the no-effect control and ±100 the full control effect.

Test: qHTS Assay for Identifying Gametocytocidal Compounds (AID 743244);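 further: actives lower the fluorescent signal which means gametocytes are killed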
Details: P. falciparum 3D7 stage III-V gametocytes, alamarBlue, 72 h; max response: active compounds read low
Outline: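 In this qHTS viability screen, late-stage 3D7 gametocytes are incubated with compound for 72 h, then with alamarBlue for 24 h; reduced resorufin fluorescence marks killing.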
Work on `C[C@]12CC[C@@H]3c4ccc(O)cc4CC[C@H]3[C@@H]1C[C@@H](O)[C@@H]2O` yielded a max response of 5.6%. Molecule `C[C@]12CC[C@H]3[C@@H](CCC4=CC(=O)CC[C@@]43C)[C@@H]1CC[C@@H]2C(=O)CO` has a max response of 8.05%. `Nc1ccc(C(=O)Nc2ccccc2N)cc1` showed a max response of 0.176%. In the case of `O=S1(=O)c2cccc3cccc(c23)N1CCCN1CCN(c2ccc(F)cc2)CC1`, the max response is reported as 13.8%. For `O=C(COc1ccc(Cl)cc1)N1CCN(Cc2ccc3c(c2)OCO3)CC1`, the max response was -7.26%. Molecule `CN1[C@@H]2CC[C@H]1CC(OC(=O)c1c[nH]c3ccccc13)C2` (some centres not stated) has a max response of 7.82%. In the case of `C#C[C@]1(OC(C)=O)CC[C@H]2[C@@H]3CCC4=C[C@@H](OC(C)=O)CC[C@@H]4[C@H]3CC[C@@]21C`, the max response is reported as -2.21% and -10.1%. With `Cc1nc2n(c(=O)c1CCN1CCC(c3noc4cc(F)ccc34)CC1)CCC[C@H]2O` the max response was -12.7%. `CCCCCCCCCCCCCCCCCC(=O)OCC(O)CO` (configuration not stated) gave a max response of -12.5%. For `NC[C@H]1O[C@H](O[C@H]2[C@H](O)[C@@H](O[C@H]3O[C@H](CO)[C@@H](O)[C@H](N)[C@H]3O)[C@H](N)C[C@@H]2N)[C@H](N)[C@@H](O)[C@@H]1O`, the max response was -18.8% and 4.69%. `CN(C)CCOc1ccccc1Cc1ccccc1` showed a max response of -21.1%. `CN(C)CCCOc1nn(Cc2ccccc2)c2ccccc12` gave a max response of 10.4%. `O=C(OCC(O)CO)c1ccccc1Nc1ccnc2cc(Cl)ccc12` (configuration not stated) showed a max response of 7.94%. Molecule `NCCC(O)(P(=O)(O)O)P(=O)(O)O` has a max response of 1.74%. `NC[C@H]1O[C@H](O[C@H]2[C@H](O[C@@H]3O[C@H](CO)[C@@H](O)[C@H]3O)C(O)[C@H](N)C[C@@H]2N)[C@H](N)[C@@H](O)[C@@H]1O` (some centres not stated) gave a max response of 0.613%. Work on `COC(=O)CCc1ccc(OCC(O)CNC(C)C)cc1` (configuration not stated) yielded a max response of 1.13%. Molecule `CC1=C(C(=O)OC(C)C)C(c2cccc([N+](=O)[O-])c2)C(C(=O)OC2CN(C(c3ccccc3)c3ccccc3)C2)=C(N)N1` (configuration not stated) has a max response of 7.23%. Work on `CC(C)(C(=O)c1cccnc1)c1cccnc1` yielded a max response of 4.59%. In the case of `O=C(Nc1ccc(Cl)c(Cl)c1)C1CC1`, the max response is reported as 14%. In the case of `CC(Cc1ccccc1)(NC(=O)CN)c1ccccc1` (configuration not stated), the max response is reported as -4.06%. Molecule `CCCC(=O)O[C@]1(C(=O)CO)CC[C@H]2[C@@H]3CCC4=CC(=O)CC[C@]4(C)[C@H]3[C@@H](O)C[C@@]21C` has a max response of 1.99%. `CC(Cc1cccc(C(F)(F)F)c1)NCCOC(=O)c1ccccc1` (configuration not stated) showed a max response of 8%.
